Results on 14 compounds are retold here after PubChem BioAssay (NCATS).

Unmarked numbers belong to inactive results. Results filed as inconclusive are left out. For some assays here: Potency and affinity values are given separately. Active and inactive are the calls of the source. Unless noted, no rule for the calls is given here.

Assay [1] in a line: Immunotoxin (HA22) sensitization/mitigation study. Vehicle arm (PBS) (AID 1159510). Also: potency is read from the fitted curve at half-maximal effect.
For assay [2] the following is noted: Ebola virus entry assay, reporter ratio channel; Channel type: primary.
The conditions of assay [3]: Ebola virus entry assay, blue channel (ratio component).
Assay [4] in a line: qHTS Assay for Identifying Gametocytocidal Compounds (AID 743244; active = well fitted curve in the direction sought with a large enough effect;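 also: % is scaled to controls: 0 for no effect and ±100 for the full control effect; actives lower the fluorescent signal which means gametocytes are killed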). Particulars: P. falciparum 3D7 stage III-V gametocytes, alamarBlue, 72 h; max response: hits give low values. Summed up:
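P. falciparum 3D7 stage III–V gametocytes (20,000 cells/well) were exposed to compounds for 72 h at 37 °C, 5% CO2. AlamarBlue was then added for 24 h; decreased resorufin fluorescence (Ex 525/Em 598 nm) indicated loss of viability.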
In general terms: qHTS replaces the single test concentration by a dilution series.

The conditions of assay [5]: Ebola virus entry assay, green channel fluorescence.

Regarding `Nc1nccc(Oc2ccc(NC(=O)c3c[nH]cc(-c4ccc(F)cc4)c3=O)cc2F)c1Cl`, the Potency in assay [1] was 23.5 µM (active).
As to `O=C(O)c1ccccc1O`, the outcome in assay [2] and in assay [3] was inactive.
For `O=C(O)c1cc(Oc2ccc(C(F)(F)F)cc2Cl)ccc1[N+](=O)[O-]`, in assay [4], the max response was -10.7%. The outcome in assay [5], in assay [2] and in assay [3] was inactive.
With `CC(C)(C)NCC(O)c1ccc(O)c(CO)c1` (stereo unspecified), the outcome in assay [2] was inactive.
For the compound `Clc1ccccc1CN1CCc2sccc2C1`, the outcome in assay [2] and in assay [3] was inactive.
Turning to `CC(=O)Nc1ccc(O)cc1`, the result in assay [2] and in assay [3] was inactive.
Turning to `CC(C)c1onc(-c2c(Cl)cccc2Cl)c1COc1ccc(/C=C/c2cccc(C(=O)O)c2)c(Cl)c1`, the Potency in assay [1] is 3.32 µM (active).
With `C1CCC(NC2CCCCC2)CC1`, in assay [4], the max response is 18.7%. Besides, the compound was called inactive in assay [5], in assay [2] and in assay [3].
Regarding `CCOc1cc(NC(C)=O)ccc1C(=O)OC`, the result in assay [2] was inactive.
As for `CNC(=O)c1ccc(N2C(=S)N(c3ccc(C#N)c(C(F)(F)F)c3)C(=O)C2(C)C)cc1F`, in assay [1], the Potency entry is “inactive”.
Take `CCC1(CCC(C)C)C(=O)NC(=O)NC1=O`: the max response in assay [4] is 2.89%. In addition, the call in assay [5], in assay [2] and in assay [3] was inactive.
In the case of `CCc1cncnc1N1CCN(Cc2nc3ccc(C(F)(F)F)cc3[nH]2)CC1`, the Potency in assay [1] is 7.43 µM (active).
Still for that read-out and setting: then `COc1ccc(CC2SC(=O)NC2=O)cc1C(=O)NCc1ccc(C(F)(F)F)cc1` (stereo unspecified), with “inactive”; and `CC(C)OC(=O)C1=CN(C(=O)c2ccc(F)c(F)c2)CC(C)(C)c2c1[nH]c1ccccc21`, with 2.96 µM (active).
